Bioassay records: PubChem BioAssay, National Center for Advancing Translational Sciences (NCATS)
Shown are actives, neighbours in structure and some others; about 4.4% of the full set was active somewhere.
D1 antag – blocks dopamine activation of the human D1 receptor; P21728; HEK293 TREx D1 cells, calcium flux, dopamine EC80; stronger effect = lower value; activity change, negative = inhibition, % at 10 µM; 360,000 tested, 3.2% active; AID 504652; in the data active = activity change below about -30%
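Using tetracycline-induced force-coupled D1 Hek293 cells and a calcium dye, signals were followed for 180 s after compound, then for 180 s after EC80 dopamine, to detect inhibitors.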
TRHR agonist – activates the human TRH receptor. TRHR cells, calcium flux fluo-8, FDSS agonist mode. activation, % at 2 µM. 360,000 tested, 0.18% active. AID 493084
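Agonist-mode FDSS calcium read (Ex 480/Em 530, 1 s cycles) in 1536-well TRHR cells with fluo-8 dye, after 10-cycle baseline and 23 nL compound addition; TRH at EC20 (10 nM final) added afterwards for the enhancer phase.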
USP1-UAF1 inh – blocks the human USP1/UAF1 deubiquitinase complex | 390,000 tested, 0.23% active | AID 743255 | Potency, µM (doses to about 57.1 µM), most hits filed as inhibitors | O94782 | recombinant USP1/UAF1, Ub-Rhodamine cleavage fluorescence; active = well fitted inhibition curve with a large enough effect; inconclusive = small, poorly fitted or top-dose-only effect; inactive = no such curve, though single readings can be large or run the other way; also: nearly all actives have a fitted effect of over 60% in size
Target sequence (O94782 whole entry, looked up): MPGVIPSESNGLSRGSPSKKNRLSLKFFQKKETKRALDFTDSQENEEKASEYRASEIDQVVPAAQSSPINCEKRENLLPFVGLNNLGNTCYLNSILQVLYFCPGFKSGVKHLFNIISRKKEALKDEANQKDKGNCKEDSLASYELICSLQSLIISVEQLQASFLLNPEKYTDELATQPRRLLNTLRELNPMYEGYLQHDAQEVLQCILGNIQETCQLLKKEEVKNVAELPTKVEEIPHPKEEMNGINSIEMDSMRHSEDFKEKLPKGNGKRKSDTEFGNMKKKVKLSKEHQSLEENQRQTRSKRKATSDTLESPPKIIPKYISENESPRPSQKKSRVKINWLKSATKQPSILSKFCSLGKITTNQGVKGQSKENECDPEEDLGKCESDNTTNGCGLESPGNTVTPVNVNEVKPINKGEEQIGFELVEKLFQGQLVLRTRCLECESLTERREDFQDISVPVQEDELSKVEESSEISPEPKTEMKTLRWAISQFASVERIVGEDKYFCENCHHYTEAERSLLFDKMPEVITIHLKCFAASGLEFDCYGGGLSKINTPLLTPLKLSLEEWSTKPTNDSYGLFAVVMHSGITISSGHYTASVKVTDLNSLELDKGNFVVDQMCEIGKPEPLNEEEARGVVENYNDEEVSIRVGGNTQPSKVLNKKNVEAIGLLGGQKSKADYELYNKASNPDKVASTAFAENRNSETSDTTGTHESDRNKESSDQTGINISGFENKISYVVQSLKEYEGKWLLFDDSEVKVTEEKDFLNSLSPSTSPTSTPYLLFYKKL
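Step one: compound is pinned into 1nM USP1/UAF1 in HEPES pH 7.8 buffer with TCEP. Step two: 15 min room-temperature incubation. Step three: Ub-Rho (150nM final) starts cleavage, tracked by fluorescence over six one-minute reads.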
D1 PAM – potentiators of human D1 dopamine receptor; AID 504651; P21728; 360,000 tested, 0.036% active; HEK293 TREx D1 cells, calcium flux, dopamine EC20 potentiation; potentiation, % at 10 µM; in the data active = potentiation above about 30%
TRHR enhancer – allosteric enhancers of human TRH receptor; P34981; AID 493056; TRHR cells, fluo-8 calcium fluorescence, EC20 TRH enhancement; 360,000 tested, 0.66% active; enhancement, % at 2 µM; in the data active = enhancement above about 30%
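TRHR-expressing cells loaded with fluo-8 calcium dye were read kinetically (ex 480/em 530) during compound addition, then stimulated with an EC20 of TRH (10 nM final). Enhancement of the Gq-mediated intracellular calcium response was scored.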
D1 ag – agonists of human D1 dopamine receptor. P21728. HEK293 T-REx D1 cells, calcium flux, agonist mode. activation, % at 2 µM. 360,000 tested, 1% active. AID 504660
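Agonism was scored from calcium flux recorded over 180 s (1 read/s) after pintool compound addition, following a 10-cycle baseline. Cells were inducible force-coupled HEK293 TREx D1, plated overnight at 30 C and loaded with no-wash calcium dye.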
Hits are given with their value; - = inactive; ? = inconclusive; . = no result given. Rule as the data show it, unless noted: active = activation above about 30%; inactive = the rest.

SMILES	D1 antag	TRHR agonist	USP1-UAF1 inh	D1 PAM	TRHR enhancer	D1 ag
CCC(C)c1ccccc1NC(=O)c1[nH]c(C)c(C(C)=O)c1C (configuration not stated)	-	-	-	-	-	-
O=C(Oc1coc(CSc2ncccn2)cc1=O)c1ccco1	-33	-	-	-	-	-
O=C1Cc2ccccc2C(=O)N1c1ccccc1	-	-	?	-	-	-
CCNc1c(NS(=O)(=O)c2ccc(Br)s2)c(=O)oc2ccccc12	-41.3	-	-	-	-	-
COCCNC(=O)CCc1c(C)nc2c(-c3ccc(F)cc3)c(C)nn2c1C	-	-	-	-	-	-
CCC1Oc2ccccc2N(CC(=O)NCCCN2CCCC2)C1=O (configuration not stated)	-	-	-	-	-	-
CCc1cccc(C)c1NC(=O)Cn1nnc(-c2nc(-c3ccccc3F)no2)c1N	-	-	-	-	-	-
CCCOc1cccc(C(=O)Nc2cccc3ncccc23)c1	-	-	-	-	-	-
COc1ccc(NC(=O)c2cccc(N3CCCS3(=O)=O)c2)cc1	-	-	-	-	-	-
CC(C)N(Cc1ccccc1)C(=O)CN1C(=O)CSc2ccc(S(=O)(=O)N3CCCC3)cc21	-	-	-	-	-	-
O=C(COc1ccccc1)c1ccccc1	.	.	-	.	.	.
CC(=O)OCc1c(-c2ccccc2)c2cc([N+](=O)[O-])ccc2n1C	-47	-	-	-	-	-
O=c1oc2ccccc2c(Nc2ccc(Cl)cc2)c1[N+](=O)[O-]	-	-	-	-	-	33
C=CCn1c(SCC(=O)Nc2ccc(O)cc2)nc2sc(CC)cc2c1=O	-31	-	-	-	-	-
COC(=O)c1cc2oc3ccccc3c2n1Cc1nc(-c2cccc(C)c2)oc1C	-	-	-	-	-	-
Cc1ccc(NS(=O)(=O)c2c(C)nc3sc(C)c(C)n3c2=O)cc1F	-	-	?	-	-	-
Nc1ccc(N2CCCCC2)cc1N1CCCCC1	-	-	-	-	-	-
Cc1ccc(/C=C/C(=O)NCCCc2ccccc2)cc1	-40.3	-	-	-	-	-
O=S(=O)(c1cccc(F)c1)N1CCN(S(=O)(=O)c2ccc3c(c2)OCCO3)CC1	-	-	.	-	-	-
COc1ccc(-c2cc(C(F)(F)F)nc(SCC(=O)N3CCCCC3)n2)cc1OC	-	-	-	-	-	-
O=C(C1=C[C@H](c2ccc3c(c2)OCO3)C[C@H](OCCCCO)O1)N1CCOCC1	-	-	-	-	-	-
Cc1ccc(C(=O)c2oc3ccccc3c2NC(=O)c2cc(=O)c3cc(C)ccc3o2)cc1	-	-	-	-	-	-
Cc1ccc(-c2cc(C(=O)O)c3ccccc3n2)s1	-46	-	-	-	-	-
COc1cc(NC(=O)c2ccco2)c(OC)cc1NC(=O)Nc1ccc(Cl)cc1	-44	-	-	-	-	-
NC(=O)C1CCN(C(=O)COc2ccc3ccccc3c2Br)CC1	-64	-	-	-	-	-
SMILES	D1 antag	TRHR agonist	USP1-UAF1 inh	D1 PAM	TRHR enhancer	D1 ag
O=c1oc2c(CN3CCCCC3)c(O)ccc2cc1-c1nc2ccccc2[nH]1	-	261	28µM	-	40	136
CCc1ccc(C2c3c(oc4ccc(C)cc4c3=O)C(=O)N2c2nc(C)c(C)s2)cc1 (configuration not stated)	-	-	-	-	-	-
O=C1CCCCC1C(O)c1ccc(Cl)cc1 (configuration not stated)	-74	-	.	-	-	-
Cn1c2cc(B(O)O)sc2c2cnn(Cc3ccc(F)cc3F)c(=O)c21	-	-	.	-	-	-
CCN(Cc1ccccc1)C(=O)Cn1c(=O)n(-c2ccc(F)c(Cl)c2)c(=O)c2sc3ccccc3c21	-	-	-	-	-	-
O=C(c1ccccc1)c1ccc(OCCOCCN2CCN(Cc3ccccc3)CC2)cc1	-33	-	-	-	-	-
